“And” between values parts separate entries of the source, which are not always exact repeats. Equal values may be shown once. The whole screen tested about 5,500 compounds, of which about 2,000 (36%) were called active. Not shown: some 18% with an inconclusive outcome. No stated cut-off is given here; in the data, active means normalized growth mostly below about 0.91 (no sharp cut-off); inconclusive means no clear call, values can overlap the other calls; inactive means mostly above about 0.92. The list shows a part of the results.
Assay: chemical genetic growth profiling, strain panel (AID 1159580);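 further: tested at 20 µM; growth read once vehicle control cultures reached saturation at 30 °C; 1 = growth at the plate median or of vehicle wells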
Conditions: S. cerevisiae deletion strains, growth OD

Measured: normalized growth

O=c1c(-c2ccc(O)cc2)coc2cc(O)cc(O)c12
inactive: locus YAL013W, strain DEP1, stronger effect = lower value 1.03 | locus YAL021C, strain ccr4, stronger effect = lower value 1.01 | locus YAL026C, strain drs2, stronger effect = lower value 1.02 | locus YAL030W, strain snc1, stronger effect = lower value 1.01 | locus YAL040C, strain CLN3, stronger effect = lower value 0.968 | locus YBL061C, strain skt5, stronger effect = lower value 1.01 | locus YBR009C, strain hhf1, stronger effect = lower value 1.01 | locus YBR021W, strain FUR4, stronger effect = lower value 1 | locus YBR023C, strain chs3, stronger effect = lower value 1.01 | locus YBR171W, strain sec66, stronger effect = lower value 1.01 | locus YBR229C, strain ROT2, stronger effect = lower value 1.02 | locus YBR231C, strain swc5, stronger effect = lower value 1.01 | locus YBR279W, strain paf1, stronger effect = lower value 1 | locus YCL011C, strain gbp2, stronger effect = lower value 1.01 | locus YCL016C, strain dcc1, stronger effect = lower value 1.01 | locus YCL029C, strain bik1, stronger effect = lower value 1.03 | locus YCL061C, strain MRC1 (second series), stronger effect = lower value 1 | locus YCL061C, strain MRC1, stronger effect = lower value 1 | locus YCL069W, strain vba3, stronger effect = lower value 1.02 | locus YCR088W, strain abp1, stronger effect = lower value 1.02 | locus YDL005C, strain med2, stronger effect = lower value 1 | locus YDL035C, strain GPR1, stronger effect = lower value 1.07 | locus YDL040C, strain nat1, stronger effect = lower value 1.01 | locus YDL074C, strain BRE1, stronger effect = lower value 1.14 | locus YDL101C, strain DUN1, stronger effect = lower value 1.03 | locus YDL185W, strain tfp1, stronger effect = lower value 1.02 | locus YDL192W, strain arf1, stronger effect = lower value 1.04 | locus YDR001C, strain nth1, stronger effect = lower value 1.01 | locus YDR069C, strain doa4, stronger effect = lower value 1.01 | locus YDR101C, strain arx1, stronger effect = lower value 1 | locus YDR137W, strain rgp1, stronger effect = lower value 0.983 | locus YDR150W, strain NUM1, stronger effect = lower value 0.996 | locus YDR159W, strain sac3, stronger effect = lower value 1.02 | locus YDR162C, strain NBP2, stronger effect = lower value 1.04 | locus YDR195W, strain ref2 1.03 | locus YDR297W, strain sur2, stronger effect = lower value 1.01 | locus YDR318W, strain mcm21, stronger effect = lower value 1.02 | locus YDR334W, strain swr1, stronger effect = lower value 0.989 | locus YDR335W, strain msn5, stronger effect = lower value 1.02 | locus YDR363W, strain ESC2, stronger effect = lower value 0.994 | locus YDR388W, stronger effect = lower value 1.03 | locus YDR392W, strain spt3, stronger effect = lower value 0.989 | locus YDR502C, strain sam2, stronger effect = lower value 1.02 | locus YEL003W, strain gim4, stronger effect = lower value 1.01 | locus YEL037C, strain rad23, stronger effect = lower value 1.01 | locus YEL061C, strain CIN8 (second series), stronger effect = lower value 1.01 | locus YER002W, strain NOP16, stronger effect = lower value 0.996 | locus YER015W, strain faa2, stronger effect = lower value 1.01 | locus YER016W, strain bim1, stronger effect = lower value 1.01 | locus YER110C, stronger effect = lower value 1.04 | locus YER111C, strain swi4, stronger effect = lower value 1.03 | locus YER155C, strain BEM2 (second series), stronger effect = lower value 1.02 | locus YER155C, strain BEM2, stronger effect = lower value 1.03 | locus YER167W, strain BCK2, stronger effect = lower value 1.03 | locus YFR010W, strain ubp6, stronger effect = lower value 0.995 | locus YGL078C, strain dbp3, stronger effect = lower value 1.03 | locus YGL086W, strain mad1, stronger effect = lower value 1.01 | locus YGL167C, strain pmr1, stronger effect = lower value 1.01 | locus YGL173C, strain kem1, stronger effect = lower value 1.01 | locus YGL227W, strain vid30, stronger effect = lower value 1.01 | locus YGL240W, strain doc1, stronger effect = lower value 1.01 | locus YGL248W, strain PDE1, stronger effect = lower value 1.07 | locus YGL253W, strain hxk2, stronger effect = lower value 1 | locus YGR078C, strain PAC10, stronger effect = lower value 1.06 | locus YGR135W, strain pre9, stronger effect = lower value 1.05 | locus YGR252W, strain gcn5, stronger effect = lower value 0.958 | locus YHR013C, strain ard1, stronger effect = lower value 1.03 | locus YHR027C, strain rpn1, stronger effect = lower value 1.01 | locus YHR030C, strain SLT2, stronger effect = lower value 0.984 and 1.04 | locus YHR079C, strain IRE1 (second series), stronger effect = lower value 1.02 | locus YHR079C, strain IRE1, stronger effect = lower value 1.01 | locus YHR094C, strain hxt1, stronger effect = lower value 1.04 | locus YHR129C, strain ARP1, stronger effect = lower value 1.05 | locus YHR142W, strain chs7, stronger effect = lower value 0.991 | locus YHR200W, strain rpn10, stronger effect = lower value 1.02 | locus YIL066C, strain RNR3, stronger effect = lower value 1.05 | locus YIL073C, strain SPO22, stronger effect = lower value 1.13 | locus YIL125W, strain kgd1, stronger effect = lower value 1.03 | locus YIR030C, strain dcg1, stronger effect = lower value 1.03 | locus YJL092W, strain hpr5, stronger effect = lower value 1.01 | locus YJL095W, strain BCK1 (second series), stronger effect = lower value 1.01 | locus YJL095W, strain BCK1, stronger effect = lower value 1.11 and 1.05 | locus YJL115W, strain asf1, stronger effect = lower value 0.999 | locus YJL129C, strain trk1, stronger effect = lower value 0.997 | locus YJL134W, strain LCB3, stronger effect = lower value 1.03 | locus YJL154C, strain vps35, stronger effect = lower value 1 | locus YJL164C, strain tpk1, stronger effect = lower value 0.95 | locus YJL166W, strain qcr8, stronger effect = lower value 1 | locus YJL168C, strain set2, stronger effect = lower value 1.03 | locus YJL187C, strain SWE1 (second series), stronger effect = lower value 1.05 | locus YJL187C, strain SWE1, stronger effect = lower value 1 | locus YJR066W, strain TOR1, stronger effect = lower value 0.999 | locus YKL009W, strain mrt4, stronger effect = lower value 1.04 | locus YKL068W, stronger effect = lower value 1 | locus YKL085W, strain MDH1 (second series), stronger effect = lower value 1.02 | locus YKL085W, strain MDH1, stronger effect = lower value 1.02 | locus YKL160W, strain elf1, stronger effect = lower value 1 | locus YKL190W, strain CNB1, stronger effect = lower value 1.02 | locus YKR001C, strain vps1, stronger effect = lower value 1.03 | locus YKR026C, strain gcn3, stronger effect = lower value 1.02 | locus YKR091W, strain srl3, stronger effect = lower value 1.01 | locus YLL001W, strain dnm1, stronger effect = lower value 1.02 | locus YLL026W, stronger effect = lower value 1.02 | locus YLL041C, strain sdh2, stronger effect = lower value 1 | locus YLR027C, strain aat2, stronger effect = lower value 1.01 | locus YLR039C, strain RIC1, stronger effect = lower value 1.21 | locus YLR058C, strain SHM2, stronger effect = lower value 1.05 | locus YLR102C, strain apc9, stronger effect = lower value 1.03 | locus YLR113W, strain HOG1, stronger effect = lower value 1.07 | locus YLR221C, strain rsa3, stronger effect = lower value 1 | locus YLR258W, strain gsy2, stronger effect = lower value 1.01 | locus YLR262C, strain YPT6 (second series), stronger effect = lower value 1.01 | locus YLR268W, strain sec22, stronger effect = lower value 1.03 | locus YLR320W, strain mms22, stronger effect = lower value 1 | locus YLR342W, strain FKS1, stronger effect = lower value 1.01 | locus YLR357W, strain rsc2, stronger effect = lower value 0.987 | locus YLR370C, strain arc18, stronger effect = lower value 1.01 | locus YLR371W, strain rom2, stronger effect = lower value 1.06 | locus YLR384C, strain iki3, stronger effect = lower value 1.02 | locus YLR418C, strain cdc73, stronger effect = lower value 1.05 | locus YML016C, strain PPZ1, stronger effect = lower value 1.03 | locus YML032C, strain rad52, stronger effect = lower value 1.02 | locus YML120C, strain ndi1, stronger effect = lower value 1.02 | locus YML124C, strain tub3, stronger effect = lower value 1.02 | locus YMR058W, strain fet3, stronger effect = lower value 1.01 | locus YMR078C, strain ctf18, stronger effect = lower value 1.03 | locus YMR125W, strain sto1, stronger effect = lower value 1.01 | locus YMR129W, stronger effect = lower value 1.01 | locus YMR205C, strain PFK2, stronger effect = lower value 1.02 | locus YMR223W, strain ubp8, stronger effect = lower value 1.03 | locus YMR231W, strain pep5, stronger effect = lower value 1 | locus YMR263W, strain SAP30, stronger effect = lower value 1.03 | locus YMR307W, strain GAS1, stronger effect = lower value 1.17 and 0.992 | locus YNL067W, strain RPL9B, stronger effect = lower value 1.03 | locus YNL071W, strain lat1, stronger effect = lower value 1.02 | locus YNL128W, strain TEP1, stronger effect = lower value 1.06 | locus YNL175C, strain NOP13, stronger effect = lower value 1.01 | locus YNL183C, strain NPR1, stronger effect = lower value 0.993 | locus YNL197C, strain WHI3, stronger effect = lower value 1.01 | locus YNL209W, strain ssb2, stronger effect = lower value 0.996 | locus YNL224C, strain SQS1, stronger effect = lower value 1 | locus YNL233W, strain BNI4, stronger effect = lower value 1.08 | locus YNL248C, strain rpa49, stronger effect = lower value 0.999 | locus YNL250W, strain rad50, stronger effect = lower value 1.04 | locus YNL271C, strain bni1, stronger effect = lower value 1.02 | locus YNL298W, strain CLA4, stronger effect = lower value 1.04 | locus YNL307C, strain MCK1, stronger effect = lower value 1.06 | locus YNL322C, strain KRE1 (second series), stronger effect = lower value 1.01 | locus YNL322C, strain KRE1, stronger effect = lower value 0.996 | locus YNR049C, strain mso1, stronger effect = lower value 1.01 | locus YNR052C, strain pop2, stronger effect = lower value 1.05 | locus YOL006C, strain TOP1, stronger effect = lower value 1.26 | locus YOL012C, strain htz1 0.919 | locus YOL147C, strain pex11, stronger effect = lower value 1.01 | locus YOR001W, strain rrp6, stronger effect = lower value 1.01 | locus YOR061W, strain CKA2, stronger effect = lower value 1.04 | locus YOR069W, strain VPS5, stronger effect = lower value 1.03 | locus YOR070C, strain gyp1, stronger effect = lower value 1 | locus YOR080W, strain dia2, stronger effect = lower value 1.01 | locus YOR083W, strain WHI5 (second series), stronger effect = lower value 1.03 | locus YOR083W, strain WHI5, stronger effect = lower value 0.997 | locus YOR106W, strain vam3, stronger effect = lower value 0.977 | locus YOR136W, strain idh2, stronger effect = lower value 1.03 | locus YOR144C, strain elg1, stronger effect = lower value 1.02 | locus YOR184W, strain ser1, stronger effect = lower value 1 | locus YOR231W, strain MKK1, stronger effect = lower value 1.04 | locus YOR265W, strain rbl2, stronger effect = lower value 1.01 | locus YOR270C, strain vph1, stronger effect = lower value 0.982 | locus YOR290C, strain snf2, stronger effect = lower value 0.989 | locus YOR316C, strain cot1, stronger effect = lower value 1.02 | locus YPL051W, strain arl3, stronger effect = lower value 0.989 | locus YPL055C, strain LGE1, stronger effect = lower value 1.08 and 1.02 | locus YPL078C, strain atp4, stronger effect = lower value 1.01 | locus YPL106C, strain sse1, stronger effect = lower value 1.02 | locus YPL240C, strain hsp82, stronger effect = lower value 0.992 | locus YPL241C, strain CIN2, stronger effect = lower value 1 | locus YPL256C, strain CLN2, stronger effect = lower value 1.05 | locus YPR119W, strain clb2, stronger effect = lower value 1.03 | locus YPR141C, strain kar3, stronger effect = lower value 1.02 | locus YPR163C, strain tif3, stronger effect = lower value 1.04 | locus YPR167C, strain met16, stronger effect = lower value 1.03 | strain wtn01, stronger effect = lower value 1.02
